Test results taken from PubChem BioAssay AID1159580 (chemical genetic matrix, 2015).
Several values for one entry are separate records, joined by “and”; a condition that tells them apart may be missing. Equal entries are not always repeated. In all, about 5,500 compounds went through this assay and about 2,000 (36%) were called active. About 18% were inconclusive and are not listed. Rule as the data show it: active = normalized growth mostly below about 0.91 (no sharp cut-off); inconclusive = no clear call, values can overlap the other calls; inactive = mostly above about 0.92. This is one part of the list.

Test: chemical genetic growth profiling, strain panel (AID 1159580);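 also: tested at 20 µM; growth read once vehicle control cultures reached saturation at 30 °C; 1 = growth at the plate median or of vehicle wells; lower values mean less growth of the strain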
Conditions: growth OD

Measured: normalized growth

CN(C)C(=O)C(CCN1CCC(O)(c2ccc(Cl)cc2)CC1)(c1ccccc1)c1ccccc1
inactive: S. cerevisiae deletion strains, locus YJR075W, strain HOC1, active compounds read low 1.01 and 0.984 | S. cerevisiae deletion strains, locus YKL009W, strain mrt4, active compounds read low 1.01 | S. cerevisiae deletion strains, locus YKL068W, active compounds read low 1 | S. cerevisiae deletion strains, locus YKL085W, strain MDH1 (second series), active compounds read low 1.01 | S. cerevisiae deletion strains, locus YKL085W, strain MDH1, active compounds read low 1.01 | S. cerevisiae deletion strains, locus YKL160W, strain elf1, active compounds read low 0.973 | S. cerevisiae deletion strains, locus YKL190W, strain CNB1, active compounds read low 0.997 | S. cerevisiae deletion strains, locus YKR001C, strain vps1, active compounds read low 1.01 | S. cerevisiae deletion strains, locus YKR026C, strain gcn3, active compounds read low 0.997 | S. cerevisiae deletion strains, locus YKR091W, strain srl3, active compounds read low 0.991 | S. cerevisiae deletion strains, locus YLL001W, strain dnm1, active compounds read low 0.971 | S. cerevisiae deletion strains, locus YLL026W, active compounds read low 0.987 | S. cerevisiae deletion strains, locus YLL041C, strain sdh2, active compounds read low 1 | S. cerevisiae deletion strains, locus YLR027C, strain aat2, active compounds read low 0.976 | S. cerevisiae deletion strains, locus YLR039C, strain RIC1, active compounds read low 1.05 | S. cerevisiae deletion strains, locus YLR058C, strain SHM2, active compounds read low 1 | S. cerevisiae deletion strains, locus YLR102C, strain apc9, active compounds read low 1.01 | S. cerevisiae deletion strains, locus YLR113W, strain HOG1, active compounds read low 0.988 | S. cerevisiae deletion strains, locus YLR221C, strain rsa3, active compounds read low 1 | S. cerevisiae deletion strains, locus YLR258W, strain gsy2, active compounds read low 0.995 | S. cerevisiae deletion strains, locus YLR262C, strain YPT6 (second series), active compounds read low 1.03 | S. cerevisiae deletion strains, locus YLR262C, strain YPT6, active compounds read low 0.991 | S. cerevisiae deletion strains, locus YLR268W, strain sec22, active compounds read low 1.04 | S. cerevisiae deletion strains, locus YLR320W, strain mms22, active compounds read low 0.932 | S. cerevisiae deletion strains, locus YLR330W, strain CHS5, active compounds read low 0.993 | S. cerevisiae deletion strains, locus YLR342W, strain FKS1 (second series), active compounds read low 0.946 | S. cerevisiae deletion strains, locus YLR342W, strain FKS1, active compounds read low 0.955 | S. cerevisiae deletion strains, locus YLR357W, strain rsc2, active compounds read low 0.994 | S. cerevisiae deletion strains, locus YLR370C, strain arc18, active compounds read low 1 | S. cerevisiae deletion strains, locus YLR371W, strain rom2, active compounds read low 1.01 | S. cerevisiae deletion strains, locus YLR384C, strain iki3, active compounds read low 0.996 | S. cerevisiae deletion strains, locus YLR418C, strain cdc73, active compounds read low 0.979 | S. cerevisiae deletion strains, locus YML016C, strain PPZ1, active compounds read low 0.998 | S. cerevisiae deletion strains, locus YML032C, strain rad52, active compounds read low 1.01 | S. cerevisiae deletion strains, locus YML120C, strain ndi1, active compounds read low 0.993 | S. cerevisiae deletion strains, locus YML124C, strain tub3, active compounds read low 1.01 | S. cerevisiae deletion strains, locus YMR058W, strain fet3, active compounds read low 0.996 | S. cerevisiae deletion strains, locus YMR078C, strain ctf18, active compounds read low 1.01 | S. cerevisiae deletion strains, locus YMR125W, strain sto1, active compounds read low 1.02 | S. cerevisiae deletion strains, locus YMR129W, active compounds read low 1 | S. cerevisiae deletion strains, locus YMR205C, strain PFK2, active compounds read low 0.969 | S. cerevisiae deletion strains, locus YMR223W, strain ubp8, active compounds read low 0.992 | S. cerevisiae deletion strains, locus YMR231W, strain pep5, active compounds read low 0.985 | S. cerevisiae deletion strains, locus YMR263W, strain SAP30, active compounds read low 1.01 and 0.992 | S. cerevisiae deletion strains, locus YMR307W, strain GAS1, active compounds read low 0.941 and 0.992 | S. cerevisiae deletion strains, locus YNL067W, strain RPL9B, active compounds read low 1.01 | S. cerevisiae deletion strains, locus YNL071W, strain lat1, active compounds read low 0.975 | S. cerevisiae deletion strains, locus YNL128W, strain TEP1, active compounds read low 1.01 | S. cerevisiae deletion strains, locus YNL153C, strain GIM3, active compounds read low 1.01 | S. cerevisiae deletion strains, locus YNL175C, strain NOP13, active compounds read low 1 | S. cerevisiae deletion strains, locus YNL183C, strain NPR1, active compounds read low 0.939 | S. cerevisiae deletion strains, locus YNL197C, strain WHI3, active compounds read low 0.987 | S. cerevisiae deletion strains, locus YNL209W, strain ssb2, active compounds read low 1.01 | S. cerevisiae deletion strains, locus YNL224C, strain SQS1, active compounds read low 1.04 | S. cerevisiae deletion strains, locus YNL233W, strain BNI4, active compounds read low 1 | S. cerevisiae deletion strains, locus YNL248C, strain rpa49, active compounds read low 0.988 | S. cerevisiae deletion strains, locus YNL250W, strain rad50, active compounds read low 1.02 | S. cerevisiae deletion strains, locus YNL271C, strain bni1, active compounds read low 1.02 | S. cerevisiae deletion strains, locus YNL298W, strain CLA4, active compounds read low 1 | S. cerevisiae deletion strains, locus YNL307C, strain MCK1, active compounds read low 0.994 | S. cerevisiae deletion strains, locus YNL322C, strain KRE1 (second series), active compounds read low 0.993 | S. cerevisiae deletion strains, locus YNL322C, strain KRE1, active compounds read low 1.01 | S. cerevisiae deletion strains, locus YNR049C, strain mso1, active compounds read low 1 | S. cerevisiae deletion strains, locus YNR052C, strain pop2, active compounds read low 1 | S. cerevisiae deletion strains, locus YOL006C, strain TOP1, active compounds read low 1.01 | S. cerevisiae deletion strains, locus YOL012C, strain htz1 1.2 | S. cerevisiae deletion strains, locus YOL147C, strain pex11, active compounds read low 1.01 | S. cerevisiae deletion strains, locus YOR001W, strain rrp6, active compounds read low 0.982 | S. cerevisiae deletion strains, locus YOR061W, strain CKA2, active compounds read low 0.995 | S. cerevisiae deletion strains, locus YOR069W, strain VPS5, active compounds read low 1 | S. cerevisiae deletion strains, locus YOR070C, strain gyp1, active compounds read low 0.996 | S. cerevisiae deletion strains, locus YOR080W, strain dia2, active compounds read low 0.981 | S. cerevisiae deletion strains, locus YOR083W, strain WHI5 (second series), active compounds read low 1.07 | S. cerevisiae deletion strains, locus YOR083W, strain WHI5, active compounds read low 0.954 | S. cerevisiae deletion strains, locus YOR106W, strain vam3, active compounds read low 1 | S. cerevisiae deletion strains, locus YOR136W, strain idh2, active compounds read low 1 | S. cerevisiae deletion strains, locus YOR144C, strain elg1, active compounds read low 1.01 | S. cerevisiae deletion strains, locus YOR184W, strain ser1, active compounds read low 1.02 | S. cerevisiae deletion strains, locus YOR231W, strain MKK1, active compounds read low 0.997 | S. cerevisiae deletion strains, locus YOR265W, strain rbl2, active compounds read low 1 | S. cerevisiae deletion strains, locus YOR270C, strain vph1, active compounds read low 0.996 | S. cerevisiae deletion strains, locus YOR290C, strain snf2, active compounds read low 0.973 | S. cerevisiae deletion strains, locus YOR316C, strain cot1, active compounds read low 1.01 | S. cerevisiae deletion strains, locus YPL051W, strain arl3, active compounds read low 0.99 | S. cerevisiae deletion strains, locus YPL055C, strain LGE1, active compounds read low 0.999 | S. cerevisiae deletion strains, locus YPL078C, strain atp4, active compounds read low 0.971 | S. cerevisiae deletion strains, locus YPL106C, strain sse1, active compounds read low 0.952 | S. cerevisiae deletion strains, locus YPL240C, strain hsp82, active compounds read low 0.992 | S. cerevisiae deletion strains, locus YPL241C, strain CIN2, active compounds read low 0.992 and 1 | S. cerevisiae deletion strains, locus YPL256C, strain CLN2, active compounds read low 0.973 | S. cerevisiae deletion strains, locus YPR119W, strain clb2, active compounds read low 1.01 | S. cerevisiae deletion strains, locus YPR141C, strain kar3, active compounds read low 1.02 | S. cerevisiae deletion strains, locus YPR163C, strain tif3, active compounds read low 1.03 | S. cerevisiae deletion strains, locus YPR167C, strain met16, active compounds read low 1.01 | S. cerevisiae deletion strains, strain wtn01, active compounds read low 1.02 | S. cerevisiae strains, strain wild type, active compounds read low 0.993
